Screening results: PubChem BioAssay, National Center for Advancing Translational Sciences (NCATS)
HepG2 tox = qHTS for Inhibitors of TGF-b: Cytotox Counterscreen | HepG2 CAGA-GFP viability, ATP luminescence, 18 h | Potency, µM (series often up to 46.1 µM), for the others: top-dose activity change, negative = cytotoxicity, actives largely listed as cytotoxic | 410,000 compounds, 0.76% hits | AID 588856, 2011
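HepG2 CAGA-GFP cells (1000/well, DMEM with 1% FBS) received compound, then TGF-beta at 500 pg/mL final, and were incubated 18 hours at 37 degrees C. Viability was read by CellTiter-Glo luminescence. Media-only wells were set as complete cell-killing and DMSO as no toxicity.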
HT1080NT lethal = qHTS for induction of synthetic lethality in tumor cells producing 2HG: qHTS for the HT-1080-NT fibrosarcoma cell line | 360,000 compounds, 1.6% hits | Potency, µM (doses to about 46.1 µM), inactives show at the top dose activity, negative = less viability, actives largely listed as cytotoxic | AID 686970, 2013 | HT-1080-NT fibrosarcoma viability, CellTiter-Glo ATP luminescence, 48 h;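 also: NT is the 2HG producing partner of a matched IDH1 knockdown line; 0% = DMSO-treated cells and -100% = media-only wells without cells; nearly all actives have a fitted effect of over 55% in size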
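Viability of the 2HG-overproducing fibrosarcoma line after 48 hours of compound exposure at 37 degrees C was determined by luminescence with CellTiter-Glo, and concentration-effect curves were then fitted and categorized.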
HT1080 IDH1KD tx = qHTS for induction of synthetic lethality in tumor cells producing 2HG: qHTS for the HT-1080-IDH1KD cell line; AID 686971, 2013; HT-1080 IDH1 knockdown viability, ATP luminescence, 48 h; 360,000 compounds, 2% hits; Potency, µM (highest dose often 46.1 µM), inactives show at the highest dose activity, negative = toxicity, usual class: cytotoxic;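 also: 0% = DMSO wells and -100% = cell-free medium wells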
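HT-1080-IDH1KD cells (IDH1 knocked down), 750/well in RPMI with 5% FBS, treated with compound 48 h at 37 degrees C. Viability by CellTiter-Glo luminescence, normalised to DMSO and no-cell wells; concentration-response curves classed.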
TGFb SMAD3 inh = qHTS for Inhibitors of TGF-b; AID 588855, 2011; HepG2 CAGA-GFP TGF-b/SMAD3 reporter, GFP fluorescence, 18 h; TGF-beta stimulated, 500 pg/mL final; Potency, µM (titrated, usually from 46.1 µM), without a hit: at the top dose activity, negative = inhibition, most hits filed as inhibitors; 410,000 compounds, 1.2% hits; also: % is scaled to controls: 0 for no effect and ±100 for the full control effect; nearly all actives have a fitted effect of over 65% in size
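HEPG2 CAGA-GFP reporter cells (1000/well, DMEM with 1% FBS) received compounds, then recombinant TGF-beta at 500 pg/mL final for 18 hours at 37 degrees C. Per-cell GFP summed per well was normalised to unstimulated and stimulated DMSO controls before curve fitting.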
ATXN2 expr inh = Primary qHTS for Inhibitors of ATXN expression | AID 1745845, 2022 | HEK-293 ATXN2-luciferase reporter, luminescence, 24 h | 360,000 compounds, 0.72% hits | Potency, µM (series often up to 57 µM), for inactives: at the top dose activity change, negative = inhibition, usual class: inhibitors; also: % is scaled to controls: 0 for no effect and ±100 for the full control effect; nearly all actives have a fitted effect of over 55% in size
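qHTS (up to 57 uM final) was run with 24 h compound exposure of reporter cells at 37 °C. Each well was multiplexed: SteadyGlo luminescence measured ATXN2-luciferase expression after a fluorogenic Gly-Phe-AFC viability readout (25 uM final).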
ATXN viability = Viability Counterscreen for Primary qHTS for Inhibitors of ATXN expression | S2 cells (HEK-293 line with an ATXN2-luciferase reporter) viability, CellTiter-Fluor protease fluorescence, 24 h | Potency, µM (top dose mostly 56.7 µM), hits mostly cytotoxic | 400,000 compounds, 0.49% hits | AID 651635, 2014; also: nearly all actives have a fitted effect of over 40% in size
* marks the source's active call; other numbers are inactive results; i = inactive; ? = inconclusive; . = no result given; [ ] = remark or other dose. Rows were chosen to be rich in hits. Some 3.9% of all compounds tested hit in one or more screens of this group. Calls follow the shape of the dose curve; as a rule, active = well fitted curve in the direction sought with a large enough effect; inconclusive = small, poorly fitted or top-dose-only effect, or another doubt; inactive = no such curve, though single readings can be large; an effect the other way counts as inactive or inconclusive. Potency is read from the fitted curve at half-maximal effect.

SMILES	HepG2 tox	HT1080NT lethal	HT1080 IDH1KD tx	TGFb SMAD3 inh	ATXN2 expr inh	ATXN viability
Cc1ncc2c(c1CNC(=O)c1ccc3c(c1)OCO3)CCN(C(=O)c1scc3c1CCCC3)C2	.	.	.	.	.	i
O=C(Nc1cccc(Cl)c1)Nc1cccc(C(=O)O)c1	-21.5%	?	10.0%	0.8%	2.9%	i
CS(=O)(=O)Nc1cccc(NC(=O)c2cccc3c(-c4cccc(C(N)=O)c4)coc23)c1	-2.6%	?	?	10.4%	?	i
CC1(C(=O)NCc2cccs2)Cc2c(-c3ccc(C(N)=O)cc3)ccnc2O1 (configuration not stated)	1.3%	?	14.6µM*	23.8%	0.1%	i
O=[N+]([O-])c1ccc(Cl)cc1C=NNc1ccccn1	7.7%	11.3%	?	-6.5%	-1.5%	?
Cc1ccc(CCNc2ncnc(Cl)c2N)cc1	-19.3%	0.651µM*	?	-19.3%	4.6%	i
O=C(Cn1c(SCCOc2ccccc2Cl)nc2ccccc21)N1CCCCC1	-22.3%	.	.	-27.5%	-17.6%	?
NC(Cc1ccccc1)c1csc(Nc2ccc(C(F)(F)F)cn2)n1 (configuration not stated)	-83.6%	?	?	?	?	i
NNC(=O)c1ccc2nc(-c3ccc(Br)cc3)cn2c1	-41.9%	18.4µM*	?	6.9%	-7.1%	?
O=C(NCC1Cc2cccc(-c3ncccn3)c2O1)c1cccc(-c2ccccc2F)c1 (configuration not stated)	.	.	.	.	.	i
O=C1O[C@@H]2[C@@H](O)[C@H](O)O[C@@H]2[C@H]1O	.	.	.	.	.	i
CN(C)CCOC1c2ccccc2C=Cc2ccccc21	-4.0%	-17.8%	-18.3%	0.9%	0.0%	i
COC(=O)c1cccc(C(=O)NCc2nc(-c3ccccc3NC(C)=O)oc2C)c1	.	.	.	.	.	i
COc1ccc2cc(C(=O)C3CCCN(C(=O)/C=C/c4ccccn4)C3)ccc2c1 (configuration not stated)	12.6µM*	-10.0%	-2.6%	0.0%	-14.8%	i
O=C(CSc1ccccc1)N1CCc2c([nH]c3ccccc23)C1c1ccc(Cl)cc1 (configuration not stated)	-73.4%	.	.	-5.0%	.	.
CCOC(=O)c1cc(-c2ccc(F)cc2)n(CCC(=O)NC2CCC(C)CC2)c1C (configuration not stated)	-29.4%	.	.	-13.9%	.	.
COC(=O)CC1COc2ccccc2N1S(=O)(=O)c1ccc(OC)cc1 (configuration not stated)	-6.8%	?	10.3µM*	-21.2%	-22.3%	i
C/C(Cl)=C\Cn1c(O)c(N=NC(N)=S)c2ccccc21	-29.1%	-29.6%	-24.3%	?	23.8µM*	.
COC(=O)c1ccc(NC(=O)c2nc(S(=O)(=O)Cc3cccc(C)c3)ncc2Cl)cc1	22.4µM*	11.6µM*	20.6µM*	?	?	28.2µM*
Cc1nc2ccccc2nc1OCc1cccc(Cl)c1	-43.4%	-15.8%	-20.3%	11.2µM*	-4.9%	i
COc1ccccc1CN(C)C(=O)C(c1ccccc1)c1ccccc1	-7.6%	?	16.4µM*	0.0%	-24.3%	i
O=C(C1CCCN(S(=O)(=O)c2cccc3nsnc23)C1)N1CCN(c2ccccc2Cl)CC1 (configuration not stated)	-36.3%	.	.	14.1µM*	-21.2%	i
COC(=O)Nc1sc2c(c1C(N)=O)CCCCCC2	-3.2%	9.3%	-1.7%	-1.0%	-11.7%	i
Cc1ccc(C(=O)c2cc([N+](=O)[O-])ccc2N2CCOCC2)cc1C	16.7%	?	1.84µM*	?	-24.9%	?
Cc1cc(C)cc(-n2ccn(CC(=O)Nc3ccccc3C(F)(F)F)c(=O)c2=O)c1	-10.8%	.	.	-20.3%	.	.
SMILES	HepG2 tox	HT1080NT lethal	HT1080 IDH1KD tx	TGFb SMAD3 inh	ATXN2 expr inh	ATXN viability
CCOc1ccc2[nH]c3c(NCCO)ncnc3c2c1	0.2%	-10.2%	-6.2%	-21.6%	0.5%	i
CCOCCCNC(=O)C(c1ccccc1)N(Cc1cccs1)C(=O)c1ccc(NC(C)=O)cc1 (configuration not stated)	4.5%	.	.	?	-13.9%	?
COc1ccccc1CNCc1ccc(OC)c2ccccc12	-61.2%	14.6µM*	-57.8%	?	-23.8%	i
O=C(CCS(=O)(=O)c1ccccc1)Nc1nc2cc3c(cc2s1)OCCO3	-87.0%	-0.1%	?	12.6µM*	25.0%	i
Cc1ccccc1CN1C(=O)c2ccccc2C1c1nnnn1-c1ccc2c(c1)OCCO2 (configuration not stated)	.	3.66µM*	3.26µM*	.	7.3%	?
O=C(/C=C/c1cccc(C(F)(F)F)c1)Nc1cccc(C(F)(F)F)c1	-99.0%	11.2µM*	7.94µM*	?	?	?
O=C(Nc1ccc(F)c(Cl)c1)Nc1csc2ccccc12	12.6µM*	9.2µM*	6.51µM*	?	-35.5%	i
Cc1ccc(C(=O)c2cn(Cc3ccc(F)cc3)c3nc(C)ccc3c2=O)cc1	-37.1%	.	.	-6.8%	-11.8%	i
CC[C@H](C)Cc1cn([C@@H](CCCN=C(NC(=O)OC(C)(C)C)NC(=O)OC(C)(C)C)C(=O)NCCCCCCCCCCC(=O)N2CCN(C(=O)OC(C)(C)C)CC2)nn1	-34.7%	?	?	?	?	17.8µM*
Cc1cc(NCc2ccccn2)n2nc(C)c(-c3ccc(Cl)cc3)c2n1	14.1µM*	?	20.6µM*	?	?	i
O=C(Nc1cccc(S(=O)(=O)N2CCCCC2)c1)Nc1ccc(Cl)cc1Cl	10.2%	20.6µM*	16.4µM*	?	?	?
